Results published in the supplement of paper PMC10849652.
The full data set covers some 7,900 targets. This sample favours those with a hit. About 0.6% of all pairs of compound and target were hits.

Compound: CC(=O)c1cnc2ccc(-c3cc(Cl)c(O)c(Cl)c3)nc2c1N[C@H]1CC[C@H](CN(C)C)CC1
Assay: log2 fold change, soluble protein after heating vs DMSO (PISA); higher = thermal stabilisation; K562 cells, 10 uM, 30 min; active = over 0.2 and 3.5 SD of the protein, either way, in both replicates (recomputed)
Procedure, shortened: (§1)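 K562 cells at 2×10^6 cells/mL were exposed to 10 μM compound for 30 min, then aliquots were heated for 3 min across 48°C-58°C, pooled, and extracted in PBS containing 0.5% NP-40 at 4°C. The supernatant after 21,000xg for 90 min was taken as soluble protein and measured by TMTpro 16plex LC-MS/MS with channel sums equalised. Thermal stability is reported relative to control samples, with values from duplicates. Fold changes are given on a log2 scale.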

Sequence of UniProt Q9Y5K5 (Q9Y5K5 whole entry, looked up): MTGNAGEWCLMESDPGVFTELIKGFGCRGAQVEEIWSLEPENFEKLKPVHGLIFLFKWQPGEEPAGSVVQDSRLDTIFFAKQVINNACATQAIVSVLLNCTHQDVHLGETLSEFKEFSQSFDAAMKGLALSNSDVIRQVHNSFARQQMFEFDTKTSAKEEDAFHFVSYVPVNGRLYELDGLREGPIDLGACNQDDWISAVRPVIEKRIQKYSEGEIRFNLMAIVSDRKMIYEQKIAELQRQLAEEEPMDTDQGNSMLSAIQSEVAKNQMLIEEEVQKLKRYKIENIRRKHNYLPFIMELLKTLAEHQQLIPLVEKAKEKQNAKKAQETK
Sequence of UniProt Q9P253 (Q9P253 whole entry, looked up): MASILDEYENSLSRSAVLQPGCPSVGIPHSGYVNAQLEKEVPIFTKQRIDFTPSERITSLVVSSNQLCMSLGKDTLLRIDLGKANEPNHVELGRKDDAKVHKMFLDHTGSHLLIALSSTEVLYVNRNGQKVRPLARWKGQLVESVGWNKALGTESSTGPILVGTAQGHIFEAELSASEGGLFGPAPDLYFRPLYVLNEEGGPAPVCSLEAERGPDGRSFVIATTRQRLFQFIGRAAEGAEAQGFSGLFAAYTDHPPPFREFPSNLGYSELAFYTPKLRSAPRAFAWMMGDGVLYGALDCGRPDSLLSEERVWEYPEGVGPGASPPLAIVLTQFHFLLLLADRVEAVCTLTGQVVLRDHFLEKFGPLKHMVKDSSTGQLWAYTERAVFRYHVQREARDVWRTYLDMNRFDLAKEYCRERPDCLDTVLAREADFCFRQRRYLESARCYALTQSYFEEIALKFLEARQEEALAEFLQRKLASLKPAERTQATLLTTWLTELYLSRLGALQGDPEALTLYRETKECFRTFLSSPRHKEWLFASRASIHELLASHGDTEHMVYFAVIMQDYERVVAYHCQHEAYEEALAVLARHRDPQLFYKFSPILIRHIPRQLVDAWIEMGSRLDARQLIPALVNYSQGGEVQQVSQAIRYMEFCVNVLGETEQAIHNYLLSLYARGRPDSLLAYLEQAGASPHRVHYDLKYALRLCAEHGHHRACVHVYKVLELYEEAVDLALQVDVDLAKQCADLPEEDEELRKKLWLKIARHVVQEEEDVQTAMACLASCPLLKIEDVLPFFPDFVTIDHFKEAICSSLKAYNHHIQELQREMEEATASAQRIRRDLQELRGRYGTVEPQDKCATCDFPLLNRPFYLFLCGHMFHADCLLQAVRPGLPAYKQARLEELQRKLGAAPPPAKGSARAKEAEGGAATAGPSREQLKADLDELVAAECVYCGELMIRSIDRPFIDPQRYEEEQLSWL
Sequence of UniProt Q9NX01 (Q9NX01 whole entry, looked up): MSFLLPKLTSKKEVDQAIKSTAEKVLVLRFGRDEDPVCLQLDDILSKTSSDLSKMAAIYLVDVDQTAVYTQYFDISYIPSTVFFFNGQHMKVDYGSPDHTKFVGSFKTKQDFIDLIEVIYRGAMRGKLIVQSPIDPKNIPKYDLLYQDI
Sequence of UniProt Q5BJH2 (Q5BJH2 whole entry, looked up): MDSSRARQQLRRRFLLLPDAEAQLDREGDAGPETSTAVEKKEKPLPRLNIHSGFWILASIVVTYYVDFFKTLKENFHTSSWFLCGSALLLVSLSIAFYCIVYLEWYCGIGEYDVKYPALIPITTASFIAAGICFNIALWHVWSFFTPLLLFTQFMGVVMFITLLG
Sequence of UniProt P49815 (P49815 whole entry, looked up): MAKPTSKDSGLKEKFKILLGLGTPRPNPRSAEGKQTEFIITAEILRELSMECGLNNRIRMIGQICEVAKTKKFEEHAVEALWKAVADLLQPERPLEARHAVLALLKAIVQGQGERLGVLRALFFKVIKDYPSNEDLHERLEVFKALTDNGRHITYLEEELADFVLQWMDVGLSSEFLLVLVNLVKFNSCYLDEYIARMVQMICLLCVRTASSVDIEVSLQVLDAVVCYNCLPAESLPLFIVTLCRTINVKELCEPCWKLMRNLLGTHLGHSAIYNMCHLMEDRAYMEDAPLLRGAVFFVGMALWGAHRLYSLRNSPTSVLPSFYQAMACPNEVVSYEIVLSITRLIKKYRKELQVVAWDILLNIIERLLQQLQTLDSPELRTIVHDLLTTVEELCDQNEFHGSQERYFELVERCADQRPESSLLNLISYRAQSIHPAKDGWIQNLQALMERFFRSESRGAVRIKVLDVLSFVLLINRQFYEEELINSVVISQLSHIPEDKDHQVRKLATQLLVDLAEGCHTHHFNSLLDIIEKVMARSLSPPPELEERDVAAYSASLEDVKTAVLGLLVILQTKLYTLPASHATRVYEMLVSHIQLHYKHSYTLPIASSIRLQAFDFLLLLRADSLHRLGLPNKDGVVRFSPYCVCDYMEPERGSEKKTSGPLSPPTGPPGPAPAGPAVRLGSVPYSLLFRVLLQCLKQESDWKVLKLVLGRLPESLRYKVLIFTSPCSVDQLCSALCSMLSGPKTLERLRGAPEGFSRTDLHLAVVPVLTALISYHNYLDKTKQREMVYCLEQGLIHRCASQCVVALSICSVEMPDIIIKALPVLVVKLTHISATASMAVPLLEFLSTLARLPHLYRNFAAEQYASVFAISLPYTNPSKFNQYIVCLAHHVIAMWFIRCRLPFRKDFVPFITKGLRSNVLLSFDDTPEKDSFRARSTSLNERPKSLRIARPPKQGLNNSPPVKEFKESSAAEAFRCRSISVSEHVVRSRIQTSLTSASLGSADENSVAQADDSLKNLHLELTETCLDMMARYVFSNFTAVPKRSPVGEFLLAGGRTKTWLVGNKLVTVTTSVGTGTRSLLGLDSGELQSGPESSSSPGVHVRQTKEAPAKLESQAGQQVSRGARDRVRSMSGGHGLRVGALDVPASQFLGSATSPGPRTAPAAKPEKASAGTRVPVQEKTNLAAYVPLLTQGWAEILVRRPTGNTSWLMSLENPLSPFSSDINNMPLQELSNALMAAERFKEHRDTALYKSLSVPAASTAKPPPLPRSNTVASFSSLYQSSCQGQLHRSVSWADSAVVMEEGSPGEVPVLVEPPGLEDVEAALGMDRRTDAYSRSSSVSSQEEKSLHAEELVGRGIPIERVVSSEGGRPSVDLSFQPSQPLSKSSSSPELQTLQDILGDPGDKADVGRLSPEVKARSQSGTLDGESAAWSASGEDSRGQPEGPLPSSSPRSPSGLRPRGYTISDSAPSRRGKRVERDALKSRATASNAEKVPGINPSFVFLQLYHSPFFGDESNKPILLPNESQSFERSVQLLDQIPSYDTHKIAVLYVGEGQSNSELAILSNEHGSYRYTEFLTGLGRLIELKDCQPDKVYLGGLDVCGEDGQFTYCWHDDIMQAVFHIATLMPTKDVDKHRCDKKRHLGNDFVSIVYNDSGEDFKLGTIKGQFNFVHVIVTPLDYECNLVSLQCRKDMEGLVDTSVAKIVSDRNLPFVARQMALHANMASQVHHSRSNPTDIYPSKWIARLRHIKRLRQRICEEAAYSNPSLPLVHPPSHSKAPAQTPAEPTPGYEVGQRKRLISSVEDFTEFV
Sequence of UniProt Q9Y2I8 (Q9Y2I8 whole entry, looked up): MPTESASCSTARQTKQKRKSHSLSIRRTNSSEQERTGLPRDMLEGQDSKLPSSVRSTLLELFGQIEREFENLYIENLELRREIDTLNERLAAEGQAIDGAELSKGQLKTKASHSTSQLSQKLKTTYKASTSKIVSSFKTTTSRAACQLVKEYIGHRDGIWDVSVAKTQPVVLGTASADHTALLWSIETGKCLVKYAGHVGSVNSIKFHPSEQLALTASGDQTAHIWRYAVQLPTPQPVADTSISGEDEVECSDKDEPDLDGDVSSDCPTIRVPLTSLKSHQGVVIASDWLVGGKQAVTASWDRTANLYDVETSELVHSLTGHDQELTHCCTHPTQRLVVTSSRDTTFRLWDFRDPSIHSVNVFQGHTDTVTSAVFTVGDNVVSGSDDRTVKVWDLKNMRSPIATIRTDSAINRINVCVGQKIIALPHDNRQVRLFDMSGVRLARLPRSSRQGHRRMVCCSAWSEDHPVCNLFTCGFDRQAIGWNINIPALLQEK
Sequence of UniProt Q9UBK9 (Q9UBK9 whole entry, looked up): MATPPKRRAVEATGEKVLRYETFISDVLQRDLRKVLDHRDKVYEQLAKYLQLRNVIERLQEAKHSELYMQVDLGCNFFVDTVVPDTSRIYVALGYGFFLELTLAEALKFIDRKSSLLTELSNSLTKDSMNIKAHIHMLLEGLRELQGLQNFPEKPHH
Sequence of UniProt Q8IWA0 (Q8IWA0 whole entry, looked up): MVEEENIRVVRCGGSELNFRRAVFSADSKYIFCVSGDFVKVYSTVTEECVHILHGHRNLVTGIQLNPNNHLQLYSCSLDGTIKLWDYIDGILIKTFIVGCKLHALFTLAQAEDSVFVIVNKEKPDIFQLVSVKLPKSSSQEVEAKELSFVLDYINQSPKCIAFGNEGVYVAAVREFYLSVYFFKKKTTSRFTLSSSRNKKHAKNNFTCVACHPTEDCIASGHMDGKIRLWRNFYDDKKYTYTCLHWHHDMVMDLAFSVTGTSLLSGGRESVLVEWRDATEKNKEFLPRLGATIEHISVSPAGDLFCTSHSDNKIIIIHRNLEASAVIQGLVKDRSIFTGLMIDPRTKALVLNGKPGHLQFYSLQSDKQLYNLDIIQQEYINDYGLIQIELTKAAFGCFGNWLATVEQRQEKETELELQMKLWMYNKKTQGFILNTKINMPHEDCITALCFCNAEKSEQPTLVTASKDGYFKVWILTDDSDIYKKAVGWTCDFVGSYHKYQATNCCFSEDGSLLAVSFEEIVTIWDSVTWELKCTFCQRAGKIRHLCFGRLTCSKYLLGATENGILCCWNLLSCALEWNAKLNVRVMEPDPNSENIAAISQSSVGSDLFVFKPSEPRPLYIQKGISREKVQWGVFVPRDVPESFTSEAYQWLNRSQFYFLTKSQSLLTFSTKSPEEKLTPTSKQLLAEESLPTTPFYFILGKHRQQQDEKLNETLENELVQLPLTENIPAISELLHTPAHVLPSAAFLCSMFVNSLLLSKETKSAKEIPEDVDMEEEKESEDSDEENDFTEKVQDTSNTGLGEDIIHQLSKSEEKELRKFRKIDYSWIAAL

| Target | log2 fold change |
| --- | --- |
| UXT isoform 2 (UniProt Q9UBK9) | -0.019 (inactive) |
| TMEM128 (UniProt Q5BJH2) | 0.45 (active) |
| VWA3B isoform 6 (UniProt Q502W6) | 0.013 (inactive) |
| TMEM164 (UniProt Q5U3C3) | -0.088 (inactive) |
| TXN2 (UniProt Q99757) | 0.072 (inactive) |
| WDR37 isoform 2 (UniProt Q9Y2I8) | -0.39 (active) |
| UBA52 (UniProt P62987) | 0.21 (inactive) |
| U2AF1L5 (UniProt P0DN76) | -0.389 (inactive) |
| TRIM44 (UniProt Q96DX7) | 0.067 (inactive) |
| USP15 (UniProt Q9Y4E8) | 0.008 (inactive) |
| UTP3 (UniProt Q9NQZ2) | 0.031 (inactive) |
| TTC33 (UniProt Q6PID6) | -0.121 (inactive) |
| WDR75 (UniProt Q8IWA0) | -0.196 (inactive) |
| UFD1 isoform 1 (UniProt Q92890) | -0.005 (inactive) |
| TXNL4B (UniProt Q9NX01) | -0.071 (inactive) |
| TMEM189-UBE2V1 (UniProt I3L0A0) | -0.022 (inactive) |
| WARS1 (UniProt G3V277) | -0.184 (inactive) |
| UNC119B (UniProt A6NIH7) | 0.028 (inactive) |

| Target | log2 fold change |
| --- | --- |
| TSEN2 (UniProt Q8NCE0) | -0.116 (inactive) |
| UCHL5 isoform 3 (UniProt Q9Y5K5) | -0.021 (inactive) |
| TMEM184C (UniProt Q9NVA4) | 0.042 (inactive) |
| TMEM106B (UniProt Q9NUM4) | 0.043 (inactive) |
| UBIAD1 (UniProt Q9Y5Z9) | -0.055 (inactive) |
| UBE4A isoform 2 (UniProt Q14139) | -0.017 (inactive) |
| UCHL5 (UniProt Q9Y5K5) | -0.012 (inactive) |
| VPS33B (UniProt Q9H267) | -0.068 (inactive) |
| VPS33A (UniProt Q96AX1) | -0.001 (inactive) |
| VPS18 (UniProt Q9P253) | -0.029 (inactive) |
| VKORC1 (UniProt Q9BQB6) | -0.033 (inactive) |
| TNFRSF8 (UniProt P28908) | 0.005 (inactive) |
| TXNRD1 (UniProt Q16881) | -0.062 (inactive) |
| WDCP (UniProt Q9H6R7) | 0.078 (inactive) |
| TSC2 (UniProt P49815) | 0.05 (inactive) |
| TNPO3 (UniProt Q9Y5L0) | -0.014 (inactive) |
| UBE3B (UniProt Q7Z3V4) | -0.068 (inactive) |
| TMEM179B (UniProt Q7Z7N9) | -0.061 (inactive) |

Compound: CC(C)(C)Cn1c(N)nc2ccc(-c3[nH]c(C(C)(C)C)nc3-c3ccc(F)cc3)nc21 [ralimetinib]
Assay: as above
Procedure, shortened: as §1

| Target | log2 fold change |
| --- | --- |
| UXT isoform 2 (UniProt Q9UBK9) | -0.031 (inactive) |
| TMEM128 (UniProt Q5BJH2) | -0.036 (inactive) |
| VWA3B isoform 6 (UniProt Q502W6) | -0.031 (inactive) |
| TXN2 (UniProt Q99757) | -0.093 (inactive) |
| WDR37 isoform 2 (UniProt Q9Y2I8) | -0.063 (inactive) |
| UBA52 (UniProt P62987) | 0.139 (inactive) |
| TRIM44 (UniProt Q96DX7) | -0.094 (inactive) |
| USP15 (UniProt Q9Y4E8) | -0.004 (inactive) |
| UTP3 (UniProt Q9NQZ2) | 0.021 (inactive) |
| TTC33 (UniProt Q6PID6) | 0.009 (inactive) |
| WDR75 (UniProt Q8IWA0) | 0.189 (inactive) |
| UFD1 isoform 1 (UniProt Q92890) | 0 (inactive) |
| TXNL4B (UniProt Q9NX01) | -0.057 (inactive) |
| TMEM189-UBE2V1 (UniProt I3L0A0) | 0.006 (inactive) |
| UNC119B (UniProt A6NIH7) | 0.014 (inactive) |
| TSEN2 (UniProt Q8NCE0) | -0.034 (inactive) |

| Target | log2 fold change |
| --- | --- |
| UCHL5 isoform 3 (UniProt Q9Y5K5) | 0.006 (inactive) |
| TMEM184C (UniProt Q9NVA4) | -0.033 (inactive) |
| UBIAD1 (UniProt Q9Y5Z9) | -0.032 (inactive) |
| UBE4A isoform 2 (UniProt Q14139) | 0.02 (inactive) |
| UCHL5 (UniProt Q9Y5K5) | 0.03 (inactive) |
| VPS33B (UniProt Q9H267) | 0.057 (inactive) |
| VPS33A (UniProt Q96AX1) | 0.048 (inactive) |
| VPS18 (UniProt Q9P253) | -0.037 (inactive) |
| VKORC1 (UniProt Q9BQB6) | -0.052 (inactive) |
| TNFRSF8 (UniProt P28908) | -0.143 (inactive) |
| TXNRD1 (UniProt Q16881) | -0.088 (inactive) |
| WDCP (UniProt Q9H6R7) | -0.006 (inactive) |
| TSC2 (UniProt P49815) | 0.091 (inactive) |
| TNPO3 (UniProt Q9Y5L0) | 0.024 (inactive) |
| UBE3B (UniProt Q7Z3V4) | -0.296 (inactive) |
| TMEM179B (UniProt Q7Z7N9) | -0.008 (inactive) |
